# Bioassay records from PubChem.
# Rows were chosen to be rich in hits. Some 5.3% of all compounds tested hit in one or more screens of this group.
# Measles CPE: protection of cells from measles virus. Measles virus-infected cells, CPE protection, absorbance. protection (pct of control), % at 4 µM. actives 1.5% (n = 140,000). AID 841; in the data active means protection mostly above about 24%, no sharp cut-off; inactive means mostly below about 26%
# PostGolgi yeast: growth inhibition of a yeast mutant, post-Golgi transport screen | post-Golgi transport phenotypic cell assay | actives 0.9% (n = 98,000) | inhibition, % at 10 µM;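 further: yeast cells grown in 1536-well plates; yeast grown about 18 h at 30C before absorbance read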
# PostGolgi ctrl: inhibits growth of the yeast control strain; efflux-deficient yeast background strain, growth absorbance A615, 16 h; inhibition, % at 10 µM; actives 5% (n = 98,000)
# MT1-MMP txn act: MT1-MMP promoter transcription activation; HT1080 MT1-MMP promoter luciferase reporter, luminescence, overnight; stronger effect = higher value; activation factor at 10 µM; actives 0.16% (n = 86,000); AID 750;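 active means activation factor of at least 2 for MT1-MMP transcription at 10 µM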
# Starred values were filed as active, the others as inactive; nt = not tested or not shown. Unless noted, no stated cut-off is given here; in the data, active means inhibition above about 30%; inactive means the rest.
SMILES,Measles CPE,PostGolgi yeast,PostGolgi ctrl,MT1-MMP txn act
Cc1ccc(-c2nnc(N3CCN(C(=O)COc4ccccc4)CC3)c3ccccc23)cc1,8,-1,50*,1
COC(=O)N/N=C/c1ccc(-c2ccc(C)c(Cl)c2)o1,10,nt,nt,nt
Cc1cc(C)c2c(=O)[nH]c(=O)n(Cc3ccccc3)c2n1,10,8,43*,1.1
COc1cc(S(=O)(=O)n2ccc(C)n2)c(OC)cc1Cl,5,3,34*,1.2
Cn1cc([N+](=O)[O-])c(C(=O)Nc2nc(-c3ccc(Cl)cc3)cs2)n1,15,1,40*,nt
Cc1c(N2C(=O)/C(=C\c3ccc(N(C)C)cc3)N(C)C2=S)c(=O)n(-c2ccccc2)n1C,22,nt,nt,nt
COc1ccc(-n2cnnc2SCC(=O)NC2CCCc3ccccc32)cc1 (configuration not stated),13,nt,nt,nt
Cc1ccc(C)c(S(=O)(=O)N2CCN(C(=O)Cn3c(C(F)(F)F)nc4ccccc43)CC2)c1,16,13,7,1.1
CCCCc1c2ccccc2nc2[nH]c3ccccc3c12,nt,nt,nt,1.2
Cc1ccc(C)c(NC(=O)c2nnn(Cc3ccccc3)c2N)c1,25,2,26,1
Cc1ccc(Cl)c(OCCCCN(C)Cc2ccccc2)c1,3,93*,34*,nt
CC(=O)c1c(C)n(-c2ccccc2)c2ccc(O)cc12,6,-8,7,nt
COc1cc(NC(=O)Nc2ccccc2OC)c(OC)cc1NC(=O)CN1CCCCC1,2,-6,-5,1.2
CCCCn1c(-c2cccs2)nc2nc3ccccc3nc21,3,-12,31*,1.1
COc1cccc2c1OC[C@@H](CO)[C@H]2N(C)C(=O)Nc1ccc(Cl)cc1Cl,9,3,19,nt
CC(Nc1ccc(Br)cn1)c1cc(Cl)ccc1O (configuration not stated),6,-3,31*,1.1
CCCn1nc([N+](=O)[O-])c(C(C#N)c2nc3ccccc3s2)c(Cl)c1=O (configuration not stated),26,100*,55*,nt
CC1C(c2ccccc2)N(C)C(c2ccccc2)C(C)C1(O)C#Cc1ccccc1 (configuration not stated),9,nt,nt,nt
Cc1nn(C)c(C)c1CN(C)S(=O)(=O)c1ccc(F)cc1,5,nt,nt,1.2
O=C(c1ccc(Br)s1)N1CCN(C/C=C/c2ccccc2)CC1,3,0,28,1.1
Nn1c(SC/C=C/c2ccccc2)nnc1-c1cccnc1,26*,7,7,1.2
CC(C)n1c(NCCc2ccccc2)nc2c1c(=O)n(C)c(=O)n2C,5,nt,nt,0.9
O=C(CN1C(=O)NC2(CCc3ccccc3C2)C1=O)Nc1ccc(F)cc1 (configuration not stated),19,nt,nt,nt
COc1ccc(S(=O)(=O)N(CC(=O)N/N=C/c2cccs2)c2cc(C)cc(C)c2)cc1OC,2,-8,22,nt
Cc1ccc2nc3c(cc(C#N)c(=O)n3-c3nccs3)c(=O)n2c1,8,4,31*,1.1
SMILES,Measles CPE,PostGolgi yeast,PostGolgi ctrl,MT1-MMP txn act
COc1ccc(N(CC(=O)Nc2ccc(S(=O)(=O)N3CCOCC3)cc2)S(=O)(=O)c2ccccc2)cc1,5,7,4,nt
O=C(c1ccc(C(=O)N2CCCc3ccccc32)s1)N1CCCc2ccccc21,5,105*,100*,nt
CC(=O)NC(Cc1ccccc1)C(=O)N1CCN(C(=O)c2ccco2)CC1 (configuration not stated),36*,-3,3,1
Cn1c(=O)[nH]c(=O)c2c1nc(N1CCCCCC1)n2Cc1cccc2ccccc12,11,-2,-3,1.2
Brc1ccc(C2Nc3cccc4cccc(c34)N2)s1,19,nt,nt,nt
CCn1c(O)c(C=NC2CCCC2)sc1=S,25,11,10,1.4
CCN1C(=O)C(CC(=O)NC2CCCCC2)N(CC)C1=O (configuration not stated),50*,2,18,1
Cc1onc(-c2c(F)cccc2Cl)c1C(=O)NCC1COc2ccccc2O1 (configuration not stated),5,5,37*,1
COC(=O)C1(C)Nc2ccccc2C(=O)N1c1ccccc1C (configuration not stated),41*,-12,10,1.1
COc1ccc(C(=O)NCc2ccccn2)cc1,27,nt,nt,1.2
Nn1c(SC/C=C/c2ccccc2)nnc1-c1ccccn1,7,14,7,1.1
CCSCc1nnc(SCC(=O)Nc2nc3ccccc3s2)n1C,7,7,36*,1.1
COc1ccc(OCCC(=O)OCC(=O)NCc2ccccc2)cc1,5,nt,nt,nt
COC(=O)C1=C(C)NC=C([N+](=O)[O-])C1c1ccc(OC)cc1 (configuration not stated),7,nt,nt,nt
Cc1cc2ncn(-c3ncnc4sc5c(c34)CCC(C)C5)c2cc1C (configuration not stated),12,4,70*,nt
O=C(N/N=C\c1cccc(Cl)c1)c1ccc(Cn2cc(Br)c([N+](=O)[O-])n2)o1,1,nt,nt,nt
COC(=O)[C@@]1(Cc2ccc(OC)cc2)[C@H]2c3cc(C(=O)N4CCCC4)n(CCc4ccc(O)c(OC)c4)c3C[C@H]2CN1C(=O)c1ccccc1,nt,nt,nt,1.1
COc1ccccc1NS(=O)(=O)c1ccc(Cl)c(NC(=O)C(C)N2C(=O)c3ccccc3C2=O)c1 (configuration not stated),14,nt,nt,nt
COc1ccc(CCNC(=O)C2CCN(S(C)(=O)=O)CC2)cc1OC,3,0,-2,1.2
CCCOc1ccc(N2CC(C(=O)Nc3ccccc3C(=O)NCc3ccco3)CC2=O)cc1 (configuration not stated),6,-4,5,1.1
O=C(COC(=O)CC(NC(=O)c1ccccc1Cl)c1ccccc1)Nc1cccc(F)c1 (configuration not stated),14,nt,nt,nt
O=C(Cc1ccccc1)Nc1nc2ccccc2s1,52*,nt,nt,2*
COc1ccc(-n2c(SC(CN3CCCCC3)CN3CCCC3=O)nc3ccccc3c2=O)cc1 (configuration not stated),5,0,31*,nt
CCOCCCNC(=O)c1ccc(CS(=O)(=O)Cc2cccc(C)c2)o1,8,-11,33*,1.4
Cn1c(=O)oc2cc(S(=O)(=O)N3CCCC(C(=O)Nc4ccc5c(c4)OCCO5)C3)ccc21 (configuration not stated),9,18,31*,1.2
SMILES,Measles CPE,PostGolgi yeast,PostGolgi ctrl,MT1-MMP txn act
O=C(COc1ccccc1Cl)NCCC1=CCCCC1,13,nt,nt,nt
O=C(c1ccco1)N(CCC(c1ccccc1)c1ccco1)Cc1ccccc1 (configuration not stated),18,nt,nt,nt
Cc1nn(C)c(C)c1S(=O)(=O)N1CCCC(C(=O)N2CCN(c3ccc(Cl)cc3)CC2)C1 (configuration not stated),12,-10,8,1.2
COc1ccc(S(=O)(=O)N2CCCC2C(=O)Nc2nc3c(s2)CCCC3)cc1 (configuration not stated),5,-3,15,1.1
CC(=O)NCCn1c(SCC(=O)c2ccccc2)nc2ccccc2c1=O,2,-4,24,1
C(=N\N(c1ccccc1)c1ccccc1)/c1ccc(N2CCOCC2)s1,12,nt,nt,nt
Fc1ccc(/C=C2\CCCC3=C2Nc2ncnn2C3c2ccc(F)cc2)cc1 (configuration not stated),3,14,81*,1
COc1ccc(S(=O)(=O)Nc2ccccc2C(=O)NCc2ccco2)cc1,2,0,31*,1.1
O=S(=O)(Nc1nc2ccccc2nc1Cl)c1ccccc1,19,nt,nt,nt
